We go through 14 compounds from PubChem BioAssay.

The source made the active and inactive calls.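 The calls were made as follows, unless noted: active = inhibition above 20% together with a positive visual image hit; inconclusive = visual image hit but inhibition not above 20%; inactive = no visual image hit.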

Assay [1] can be described thus: inhibitors of TNFa-induced NFkB p65 translocation, primary screen, imaging, HUVEC, MLSMR starter and 10KST1 sets (AID 438).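 Also: compound added about 3h40 before a 20 min TNFalpha stimulation.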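 As to inhibition: signal is the nuclear over cytoplasmic p65 intensity ratio per well.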 The conditions noted are these: HUVEC TNFa-induced p65 nuclear translocation; cell count: measured here: nuclei count (cytotoxicity indicator), at 2.08 µM; inhibition: at 2 µM, stronger effect = higher value, 0% TNFa-plus-vehicle, 100% no-TNFa wells.
Assay [2] in a line: inhibitors of mutant huntingtin aggregation, primary screen, imaging, exon1htt(103Q)mCFP cells, high-content imaging (AID 483;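 active = visual image review flags a hit and inhibition of aggregation exceeds 20%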;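 also: compound exposure lasted 3 days before fixation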;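 as to nuclei count: percent of the per-plate median nuclei count of sample wells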). The conditions noted are these: exon1htt(103Q)mCFP cell line, aggregate imaging, at 2 µM; inhibition of aggregation: stronger effect = higher value; nuclei count: measured here: cell count, toxicity.
The nature of assay [3]: inhibitors of E-selectin induction by TNFa, primary screen, imaging, HUVEC, immunofluorescence, MLSMR starter and 10KST1 sets (AID 487;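 active = visually confirmed hit in the image check and inhibition above 20%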;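 as to inhibition: signal is fraction of cell area covered by stained E-selectin grains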;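 as to nuclei count: 100% = median nuclei count of all wells on the same plate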). The conditions noted are these: HUVEC TNFalpha-induced E-selectin immunofluorescence imaging, at 2 µM; inhibition: stronger effect = higher value; nuclei count: measured here: cell number, toxicity.
The target of assay [4] is Voltage-gated potassium channel subunit beta-2 (Rattus norvegicus) (UniProt P62483). Put plainly: KvBeta enzyme negative modulators, primary screen, biochemical, NADPH fluorescence (AID 622;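 active = fluorescence slope higher than the sample average by over 3 SD, cut at about -0.22 in these data, passing the limit was not always enough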;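 also: slope of raw intensity against log time taken from 70 to 1610 s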). The settings on record: recombinant KvBeta, 4-cyanobenzaldehyde reduction, at 10 µM, stronger effect = higher value.
Voltage-gated potassium channel subunit beta-2 (Rattus norvegicus), sequence (P62483 whole entry, looked up): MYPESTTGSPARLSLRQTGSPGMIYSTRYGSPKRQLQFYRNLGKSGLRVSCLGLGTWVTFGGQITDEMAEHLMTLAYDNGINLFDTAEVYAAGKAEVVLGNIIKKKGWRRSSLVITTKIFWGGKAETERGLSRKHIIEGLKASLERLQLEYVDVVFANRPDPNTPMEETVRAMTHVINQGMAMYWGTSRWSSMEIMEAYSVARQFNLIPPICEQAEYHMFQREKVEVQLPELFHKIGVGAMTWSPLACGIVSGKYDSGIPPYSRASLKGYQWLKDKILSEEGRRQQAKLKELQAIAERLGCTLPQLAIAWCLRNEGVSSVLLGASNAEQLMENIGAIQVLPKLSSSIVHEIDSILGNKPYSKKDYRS
The target is the same in assay [5]. Put plainly: KvBeta positive modulators, primary screen, biochemical, NADPH fluorescence (AID 623;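 active = NADPH fluorescence slope more negative than the mean of all samples by about 3 SD, 99.7% confidence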;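 also: fluorescence intensity change per second fitted from 20 to 320 s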). The conditions noted are these: Recombinant KvBeta, NADPH fluorescence decrease slope, 10 min; at 10 µM; stronger effect = lower value.
Assay [6] concerns the target Alpha-2C adrenergic receptor (Homo sapiens) (UniProt P18825). In words: modulators of alpha2C/GIRK thallium flux, primary screen, cell-based, HEK293 alpha2C/GIRK1/2 (AID 624;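 active = fluorescence slope after compound addition differing from the mean of all screened samples at 99.7% confidence, in either direction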;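 also: slope of fluorescence ratio to pre-addition baseline per second over 15 to 24 s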). The settings on record: thallium flux BTC fluorescence, at 10 µM, actives lie on both sides.
A short description of assay [7]: inhibitors of Sendai virus-induced IRF3 signaling, primary screen, TLR/RLR signaling modifier project, cell-based, Sendai virus stimulus, luciferase, 10K MLSCN set (AID 602276;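 active = inhibition at or above 50% at 10 µM; inactive = inhibition below 50%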;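 also: firefly luciferase from ISG56 promoter only with Renilla not read in this screen; 0% = Sendai virus plus DMSO and 100% = medium plus DMSO without virus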). The settings on record: HEK293 RL24 IRF3 luciferase reporter, at 10 µM, stronger effect = higher value. On the technique in general: In a reporter assay the amount or activity of a reporter protein is the signal.

The nature of assay [8]: inhibitors of poly I:C-induced TLR3 signaling, primary screen, cell-based, poly I:C stimulus, luciferase, 10K MLSCN set (AID 602277;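 active = inhibition of the reporter signal at or above 50%; inactive = inhibition below 50%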). The settings on record: HEK293-TLR3 RL24 IRF3 luciferase reporter, at 10 µM, stronger effect = higher value.

Alpha-2C adrenergic receptor (Homo sapiens), sequence (P18825 whole entry, looked up): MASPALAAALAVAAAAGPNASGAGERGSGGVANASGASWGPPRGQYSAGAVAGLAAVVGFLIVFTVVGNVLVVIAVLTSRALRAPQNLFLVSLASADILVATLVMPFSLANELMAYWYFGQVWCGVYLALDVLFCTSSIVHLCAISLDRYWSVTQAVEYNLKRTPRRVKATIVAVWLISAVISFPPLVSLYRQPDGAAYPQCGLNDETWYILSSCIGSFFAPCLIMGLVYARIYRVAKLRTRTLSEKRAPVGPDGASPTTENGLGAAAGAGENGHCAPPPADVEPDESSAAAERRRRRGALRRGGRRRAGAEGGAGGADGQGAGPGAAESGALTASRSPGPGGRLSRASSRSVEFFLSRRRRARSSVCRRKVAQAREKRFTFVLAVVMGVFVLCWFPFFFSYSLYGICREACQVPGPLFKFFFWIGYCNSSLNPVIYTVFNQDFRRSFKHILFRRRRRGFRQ

Regarding `COc1ccc(NC(=O)C2CCCN2S(=O)(=O)c2cccc3cccnc23)c(OC)c1` (centres undefined), the cell count in assay [1] worked out at 645. The inhibition (usually the drop in the measured response relative to a control, in per cent) in assay [1] is -8.6% (inactive); in assay [3] it was -59.6% (inactive); in assay [7], 1.34% (inactive); in assay [8], 38.4% (inactive). The inhibition of aggregation in assay [2] is 2.8% (inactive). For the same compound, the nuclei count was 77.7% in assay [2] and 103% in assay [3]. Moreover, the fluorescence slope in assay [4] was -0.626 (inactive). In addition, in assay [5], the NADPH fluorescence slope was 2.3e-06 (inactive). Moreover, the slope in assay [6] was 0.00652 (inactive).

For `O=C(Nc1ccc(OC(=O)c2ccco2)cc1)c1ccco1`, the cell count in assay [1] worked out at 239. Also, the inhibition in assay [1] is -2.2% (inactive); in assay [3], 10.8% (inactive); in assay [7], 4.1% (inactive); in assay [8], -1.78% (inactive). In assay [2], the inhibition of aggregation is -7.4% (inactive). In addition, the nuclei count in assay [2] was determined as 92%; in assay [3], 101%. Also, the fluorescence slope in assay [4] is -0.442 (inactive). Also, the NADPH fluorescence slope in assay [5] is -1e-05 (inactive). For the same compound, in assay [6], the slope is 0.00563 (inactive).

Take `CC(C)NC(=O)CSCc1ccccc1Cl`: in assay [1], the cell count is 350. For the same compound, the inhibition in assay [1] is 12.5% (inactive); in assay [3], -0.7% (inactive); in assay [7], 9.82% (inactive); in assay [8], 0.78% (inactive). The inhibition of aggregation in assay [2] is 6.1% (inactive). Moreover, the nuclei count was determined as 100% in assay [2] and 110% in assay [3]. In addition, in assay [4], the fluorescence slope was -0.5 (inactive). Besides, the NADPH fluorescence slope in assay [5] is -1.3e-05 (inactive). Also, in assay [6], the slope was 0.00508 (inactive).

Consider `CCOC(=O)C1=C(NC#N)OC(C)=C(C)C1c1ccc(O)cc1` (centres undefined), for which the cell count in assay [1] was found to be 276. Besides, the inhibition in assay [1] was 1% (inactive); in assay [3], 15.8% (inactive); in assay [7], 20.5% (inactive); in assay [8], 18.3% (inactive). Besides, the inhibition of aggregation in assay [2] was -12.7% (inactive). The values for the nuclei count in assay [2] and in assay [3] were 117% and 100%, respectively. In addition, the fluorescence slope in assay [4] was -0.487 (inactive). For the same compound, the NADPH fluorescence slope in assay [5] is -1.5e-05 (inactive). In assay [6], the slope is 0.00651 (inactive).

Consider `CCC(=O)OCCn1c(=O)c2cc3c(=O)n(CCOC(=O)CC)c(=O)c3cc2c1=O`, for which the cell count in assay [1] was found to be 446. Also, the inhibition in assay [1] is 0% (inactive); in assay [3], -44.7% (inactive); in assay [7], -12.3% (inactive); in assay [8], 6.39% (inactive). For the same compound, the inhibition of aggregation in assay [2] was -19% (inactive). For the same compound, the nuclei count was 94.4% in assay [2] and 125% in assay [3]. Further, in assay [4], the fluorescence slope is -0.483 (inactive). Also, in assay [5], the NADPH fluorescence slope is 2.7e-05 (inactive). In assay [6], the slope is 0.00378 (inactive).

As to `Oc1cc(NCc2cccnc2)ccc1-c1nc2ccccc2o1`, in assay [1], the cell count is 378. The inhibition in assay [1] is 6.8% (inactive); in assay [3], -28.5% (inactive); in assay [7], -31.3% (inactive); in assay [8], -152% (inactive). For the same compound, the inhibition of aggregation in assay [2] is -7.8% (inactive). Besides, the nuclei count is 119% in assay [2] and 123% in assay [3]. Further, the fluorescence slope in assay [4] is -0.46 (inactive). For the same compound, in assay [5], the NADPH fluorescence slope is 8.7e-06 (inactive). Also, in assay [6], the slope was 0.00562 (inactive).

Turning to `CCOc1ccc(C(C)=O)cc1COc1ccc(-n2cnnn2)cc1`, the cell count in assay [1] came out at 407. In addition, the inhibition in assay [1] is -8.7% (inactive); in assay [3] it was 25.1% (inactive); in assay [7], 1.13% (inactive); in assay [8], -2.41% (inactive). Moreover, the inhibition of aggregation in assay [2] is 18.3% (inactive). Besides, the nuclei count in assay [2] was 80.8%; in assay [3], 132%. Besides, the fluorescence slope in assay [4] is -0.617 (inactive). Further, in assay [5], the NADPH fluorescence slope was -6.6e-05 (inactive). Moreover, the slope in assay [6] is 0.00398 (inactive).

As for `COc1ccc(Cl)cc1Nc1nc(NCCO)nc(N2CCCC2)n1`, in assay [1], the cell count was found to be 390. Also, the inhibition in assay [1] is -4.3% (inactive); in assay [3], -6% (inactive); in assay [7], 11.5% (inactive); in assay [8], 16.2% (inactive). The inhibition of aggregation in assay [2] was 5.8% (inactive). Moreover, the results for the nuclei count in assay [2] and in assay [3] were 95.9% and 112%, respectively. In addition, the fluorescence slope in assay [4] was -0.595 (inactive). In addition, the NADPH fluorescence slope in assay [5] was -2.1e-05 (inactive). Further, in assay [6], the slope was 0.00689 (inactive).

Take `O=S(=O)(c1ccc2ccccc2c1)N1CCCCC1`: in assay [1], the cell count is 424. For the same compound, the inhibition was 2.6% (inactive) in assay [1], 20.8% (inactive) in assay [3], 13.9% (inactive) in assay [7] and 33.1% (inactive) in assay [8]. The inhibition of aggregation in assay [2] is 7% (inactive). In addition, the nuclei count in assay [2] and in assay [3] was 104% throughout. Further, the fluorescence slope in assay [4] was -0.413 (inactive). In addition, the NADPH fluorescence slope in assay [5] is -2.4e-06 (inactive). Besides, in assay [6], the slope is 0.00701 (inactive).

As for `CCOC(=O)N1CCN(C(=O)COc2ccc(S(=O)(=O)NC3CCCCC3)cc2C)CC1`, the cell count in assay [1] is 536. Further, the inhibition in assay [1] is 9.7% (inactive); in assay [3], -31.8% (inactive); in assay [7], 3.18% (inactive); in assay [8], -12.8% (inactive). Further, the inhibition of aggregation in assay [2] is -14.2% (inactive). The nuclei count stood at 105% in assay [2] and 93.5% in assay [3]. For the same compound, in assay [4], the fluorescence slope was -0.644 (inactive). Further, the NADPH fluorescence slope in assay [5] is -4.2e-05 (inactive). Besides, the slope in assay [6] is 0.00446 (inactive).

As to `CC1(C)OC(=O)C(=CNc2ccccc2F)C(=O)O1`, in assay [1], the cell count was 604. Moreover, the inhibition was -9.5% (inactive) in assay [1], 22.8% (inactive) in assay [3], 14.1% (inactive) in assay [7] and 28% (inactive) in assay [8]. Besides, the inhibition of aggregation in assay [2] was 29.9% (inactive). Besides, the nuclei count in assay [2] was 95.6%; in assay [3] it was 96.8%. In addition, in assay [4], the fluorescence slope was -0.606 (inactive). Further, the NADPH fluorescence slope in assay [5] was -1.2e-05 (inactive). In addition, the slope in assay [6] is 0.0057 (inactive).

For the compound `O=C(c1ccc2c(c1)c(=O)oc1ccccc12)N1CCCCC1`, in assay [1], the cell count is 206. The inhibition in assay [1] was 0.3% (inactive); in assay [3], 19.4% (inactive); in assay [7] it was -50.7% (inactive); in assay [8], -130% (inactive). For the same compound, the inhibition of aggregation in assay [2] is 15.8% (inactive). Also, the nuclei count came out at 87.8% in assay [2] and 90.7% in assay [3]. Besides, the fluorescence slope in assay [4] is -0.363 (inactive). Further, in assay [5], the NADPH fluorescence slope was 1.9e-05 (inactive). In addition, the slope in assay [6] is 0.00354 (inactive).

Take `CC1CCc2nn(CC(=O)NCCCN3CCOCC3)cc2C1` (centres undefined): in assay [1], the cell count turned out to be 608. The inhibition is 10.3% (inactive) in assay [1], 28.4% (inactive) in assay [3], 8.95% (inactive) in assay [7] and 36.3% (inactive) in assay [8]. Moreover, in assay [2], the inhibition of aggregation was -17.8% (inactive). In addition, the nuclei count amounted to 125% in assay [2] and 107% in assay [3]. Also, the fluorescence slope in assay [4] was -0.578 (inactive). Further, the NADPH fluorescence slope in assay [5] is -1.9e-05 (inactive). The slope in assay [6] is 0.0058 (inactive).

Consider `CC(=O)OC(C(=O)NC1CCCCC1)c1ccncc1` (centres undefined), for which, in assay [1], the cell count stood at 614. Besides, the inhibition in assay [1] is -8.1% (inactive); in assay [3], -147% (inactive); in assay [7], 8.21% (inactive); in assay [8], 13.3% (inactive). Moreover, in assay [2], the inhibition of aggregation was -3.6% (inactive). The nuclei count in assay [2] worked out at 105%; in assay [3], 107%. Further, the fluorescence slope in assay [4] is -0.498 (inactive). Moreover, the NADPH fluorescence slope in assay [5] was -3e-05 (inactive). Moreover, in assay [6], the slope is 0.00464 (inactive).
